# In PubChem BioAssay (EPA / NIEHS):
# The source made the active and inactive calls. Rule for the calls: active = hit-call score of the fitted dose curve at least 0.9, where 1 is the maximum; inactive = score below 0.9.
# Experiment: APR_HepG2_CellCycleArrest_1hr: Apredica 1-hour HepG2 Assay for Cell Cycle Arrest (AID 2282666)
# Conditions: high-content imaging, actives raise or lower the signal
# Procedure: APR_HepG2_1hr is a cell-based, multiplexed-readout assay that uses HepG2, a human liver cell line, with measurements taken at 1 hour after chemical dosing in a 384-well plate.APR_HepG2_CellCycleArrest_1hr is one of 10 assay component(s) measured or calculated from the APR_HepG2_1hr assay. It is designed to make measurements of cell phenotype, a form of morphology reporter, as detected with fluorescence intensity signals by HCS Fluorescent Imaging technology.Data from the assay component APR_HepG2_CellCycleArrest_1hr was analyzed into 1 assay endpoint. This assay endpoint, APR_HepG2_CellCycleArrest_1hr, was analyzed with bidirectional fitting relative to DMSO as the negative control and baseline of activity. Using a type of morphology reporter, measures of all nuclear dna for gain or loss-of-signal activity can be used to understand the signaling at the pathway-level as they relate to the gene . Furthermore, this assay endpoint can be referred to as a primary readout, because this assay has produced multiple assay endpoints where this one serves a signaling function. To generalize the intended target to other relatable targets, this assay endpoint is annotated to the cell cycle intended target family, where the subfamily is arrest.
# Cells were treated with dimethyl sulfoxide (DMSO) as a solvent control at a final concentration of 0.5% v/v or with compounds in DMSO with a resulting final DMSO concentration of 0.5% v/v. Compound treatment was done at concentrations of 0.39, 0.78, 1.56, 3.12, 6.24, 12.5, 25, 50, 100, and 200 uM in duplicate on each plate. Cells were treated with compounds for 1, 24, or 72 hr. Carbonyl […] m-chloro-phenylhydrazone (CCCP) and taxol were used as positive controls for mitochondrial function and cytoskeletal stability, respectively; DMSO served as the negative control for this experiment. Cells were fixed by the direct addition of 50 uL formaldehyde in Hank's Balanced Salt Solution (HBSS) to a final concentration of 3.7%. After incubation in the fixation medium for 30 min at room temperature (293-298 K), cells were rinsed twice with HBSS and treated with cell permeabilization buffer (16 uL of 0.5% Triton X-100) for 10 min at room temperature (293-298 K) before labeling. For mitochondrial membrane potential and mitochondrial measurements, pre-fixed cells were incubated with 50 uL of MitoTracker Red CMXRos (Invitrogen) at a concentration of 250 nM for 30 min before fixation. In the remaining cases, post-fixed cells were labeled by incubation with a multiplexed mixture of primary antibodies in HBSS for 60 min at room temperature (293-298 K) to detect immunoreactivity of c-Jun (1:500), phospho-histone H3 (1:100), phospho-histone H2A.x (1:200), p53 (1:400), alpha-tubulin (1:200) and Hoechst 33342 (2 ug/mL). Cells were labeled for multiplexed imaging on two separate plates: a) Hoechst 33342, MitoTracker Red, phospho-histone H3, and alpha-tubulin, and b) Hoechst 33342, phospho-histone H2A.x, and c-Jun. A final rinse with HBSS (50 uL) was performed before analysis. The primary and secondary antibodies for the proteins were phospho-histone H3 (rabbit anti-phospho-histone H3 and FITC-donkey anti-rabbit IgG), phospho-histone H2A.x (mouse anti-phospho-histone H2A.x and FITC-donkey anti-mouse IgG), c-Jun (rabbit anti-phospho-c-Jun and Cy3-donkey anti-rabbit IgG), p53 (sheep anti-p53 and Cy5-donkey anti-sheep IgG), alpha-tubulin (mouse anti-alpha-tubulin and Cy5-donkey anti-mouse IgG). These antibodies are available as the CellCiphr HepG2 assay kit (Millipore).Digital images of each well were captured using a Cellomics ArrayScan VTI (Thermo Scientific Cellomics) (0.8 NA objective, 0.63x optical coupler, and XF-93 filter set) at 20x magnification. The images were acquired using the autofocus feature of the ArrayScan instrument, which entails the following steps. First, the camera focuses on channel 1 (Hoechst 33342), where nuclei are identified. Second, a Z offset of 1 um is used for capturing mitochondria (MitoTracker Red). […]
row,SMILES,outcome
1,Cc1c(F)c(F)c(COC(=O)C2C(/C=C(\Cl)C(F)(F)F)C2(C)C)c(F)c1F (stereo not given),inactive
2,CCCCC(CC)COC(=O)c1ccccc1C(=O)OCC(CC)CCCC (stereo not given),inactive
3,CCNc1nc(Cl)nc(NCC)n1,inactive
4,Oc1ccccc1-c1ccccc1,inactive
5,C=CCC1=C(C)C(OC(=O)C2C(C=C(C)C)C2(C)C)CC1=O (stereo not given),inactive
6,CCOc1cc(Oc2ccc(C(F)(F)F)cc2Cl)ccc1[N+](=O)[O-],inactive
7,COc1ccc(C(c2ccc(OC)cc2)C(Cl)(Cl)Cl)cc1,inactive
8,CC1COC(Cn2cncn2)(c2ccc(Oc3ccc(Cl)cc3)cc2Cl)O1 (stereo not given),inactive
9,CC(C)Oc1cc(-n2nc(C(C)(C)C)oc2=O)c(Cl)cc1Cl,inactive
10,COC(=O)N(OC)c1ccccc1COc1ccn(-c2ccc(Cl)cc2)n1,inactive
11,OC(c1ccc(Cl)cc1)(c1cncnc1)c1ccccc1Cl (stereo not given),inactive
12,COC(=O)C=C(C)OP(=O)(OC)OC,inactive
13,COC(=O)c1ccccc1C(=O)OC,inactive
14,N#Cc1cc(Br)c(O)c(Br)c1,inactive
15,Cc1cc(Cl)ccc1OCC(=O)O,inactive
16,COc1cnc(OC)n2nc(NS(=O)(=O)c3c(OCC(F)F)cccc3C(F)(F)F)nc12,inactive
17,CNC(=S)S,inactive
18,C=CC1(C)OC(=O)N(c2cc(Cl)cc(Cl)c2)C1=O (stereo not given),inactive
19,COP(N)(=O)SC (stereo not given),inactive
20,Cc1ccc(-c2c(Cl)nc(C#N)n2S(=O)(=O)N(C)C)cc1,inactive

row,SMILES,outcome
1,CC(C)(C)c1ccc(CSc2cnn(C(C)(C)C)c(=O)c2Cl)cc1,inactive
2,CCCC1COC(Cn2cncn2)(c2ccc(Cl)cc2Cl)O1 (stereo not given),inactive
3,COP(=S)(OC)Oc1nc(Cl)c(Cl)cc1Cl,inactive
4,O=C(O)COc1nc(Cl)c(Cl)cc1Cl,inactive
5,CCOC(=O)C(Cl)Cc1cc(-n2nc(C)n(C(F)F)c2=O)c(F)cc1Cl (stereo not given),inactive
6,CNC(=O)ON=CC(C)(C)SC,inactive
7,COc1nc(NC(C)C)nc(NC(C)C)n1,inactive
8,CN(C)C(=S)SSC(=S)N(C)C,inactive
9,COC(=O)C(C)Oc1ccc(Oc2ccc(Cl)cc2Cl)cc1 (stereo not given),inactive
10,CCCCNC(=O)n1c(NC(=O)OC)nc2ccccc21,inactive
11,CC(C)C1(C)N=C(c2nc3ccccc3cc2C(=O)O)NC1=O (stereo not given),inactive
12,CO/C=C(/C(=O)OC)c1ccccc1Oc1cc(Oc2ccccc2C#N)ncn1,inactive
13,CCCCNC(=O)OCC#CI,inactive
14,CCc1nn(C)c(C(=O)NCc2ccc(C(C)(C)C)cc2)c1Cl,inactive
15,CCCCOC(=O)c1ccccc1C(=O)OCCCC,inactive
16,CS/C(C)=N/OC(=O)N(C)SN(C)C(=O)O/N=C(\C)SC,inactive
17,CC1=C(C(=O)Nc2ccccc2)SCCO1,inactive
18,CCNc1nc(Cl)nc(NC(C)C)n1,inactive
19,COc1nc(C)nc(NC(=O)NS(=O)(=O)c2ccccc2Cl)n1,inactive
20,CCOP(=S)(OCC)SCn1c(=O)oc2cc(Cl)ccc21,inactive
